Experimental data taken from the supplement of paper PMC11001985.

compound: C#CCNC(=O)CCSSCCC(=O)NCCc1ccc(C=O)c(C=O)c1; experiment: lysine labeling ratio R10:1 (500 µM / 50 µM probe), SILAC-ABPP in living cells; higher = lower intrinsic lysine reactivity toward the probe, active = 2 or less; settings: HeLa; probe concentrations 500 vs 50 µM
Description: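 Living HeLa cells (SILAC light/heavy) in PBS at room temperature were labeled with 50 µM versus 500 µM of the lysine-reactive, reductant-cleavable probe OPA-S-S-alkyne (SILAC labeling time not stated). Probe-modified peptides were CuAAC-biotinylated, captured on neutravidin and eluted with DTT/IAA, then quantified by LC-MS/MS. R = median peptide ratio per lysine (500/50 µM), combined over 3 forward and 3 reverse SILAC replicates. Ratios are capped at 20; R < 2 = hyper-reactive.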

UniProt Q15149, sequence (Q15149 whole entry): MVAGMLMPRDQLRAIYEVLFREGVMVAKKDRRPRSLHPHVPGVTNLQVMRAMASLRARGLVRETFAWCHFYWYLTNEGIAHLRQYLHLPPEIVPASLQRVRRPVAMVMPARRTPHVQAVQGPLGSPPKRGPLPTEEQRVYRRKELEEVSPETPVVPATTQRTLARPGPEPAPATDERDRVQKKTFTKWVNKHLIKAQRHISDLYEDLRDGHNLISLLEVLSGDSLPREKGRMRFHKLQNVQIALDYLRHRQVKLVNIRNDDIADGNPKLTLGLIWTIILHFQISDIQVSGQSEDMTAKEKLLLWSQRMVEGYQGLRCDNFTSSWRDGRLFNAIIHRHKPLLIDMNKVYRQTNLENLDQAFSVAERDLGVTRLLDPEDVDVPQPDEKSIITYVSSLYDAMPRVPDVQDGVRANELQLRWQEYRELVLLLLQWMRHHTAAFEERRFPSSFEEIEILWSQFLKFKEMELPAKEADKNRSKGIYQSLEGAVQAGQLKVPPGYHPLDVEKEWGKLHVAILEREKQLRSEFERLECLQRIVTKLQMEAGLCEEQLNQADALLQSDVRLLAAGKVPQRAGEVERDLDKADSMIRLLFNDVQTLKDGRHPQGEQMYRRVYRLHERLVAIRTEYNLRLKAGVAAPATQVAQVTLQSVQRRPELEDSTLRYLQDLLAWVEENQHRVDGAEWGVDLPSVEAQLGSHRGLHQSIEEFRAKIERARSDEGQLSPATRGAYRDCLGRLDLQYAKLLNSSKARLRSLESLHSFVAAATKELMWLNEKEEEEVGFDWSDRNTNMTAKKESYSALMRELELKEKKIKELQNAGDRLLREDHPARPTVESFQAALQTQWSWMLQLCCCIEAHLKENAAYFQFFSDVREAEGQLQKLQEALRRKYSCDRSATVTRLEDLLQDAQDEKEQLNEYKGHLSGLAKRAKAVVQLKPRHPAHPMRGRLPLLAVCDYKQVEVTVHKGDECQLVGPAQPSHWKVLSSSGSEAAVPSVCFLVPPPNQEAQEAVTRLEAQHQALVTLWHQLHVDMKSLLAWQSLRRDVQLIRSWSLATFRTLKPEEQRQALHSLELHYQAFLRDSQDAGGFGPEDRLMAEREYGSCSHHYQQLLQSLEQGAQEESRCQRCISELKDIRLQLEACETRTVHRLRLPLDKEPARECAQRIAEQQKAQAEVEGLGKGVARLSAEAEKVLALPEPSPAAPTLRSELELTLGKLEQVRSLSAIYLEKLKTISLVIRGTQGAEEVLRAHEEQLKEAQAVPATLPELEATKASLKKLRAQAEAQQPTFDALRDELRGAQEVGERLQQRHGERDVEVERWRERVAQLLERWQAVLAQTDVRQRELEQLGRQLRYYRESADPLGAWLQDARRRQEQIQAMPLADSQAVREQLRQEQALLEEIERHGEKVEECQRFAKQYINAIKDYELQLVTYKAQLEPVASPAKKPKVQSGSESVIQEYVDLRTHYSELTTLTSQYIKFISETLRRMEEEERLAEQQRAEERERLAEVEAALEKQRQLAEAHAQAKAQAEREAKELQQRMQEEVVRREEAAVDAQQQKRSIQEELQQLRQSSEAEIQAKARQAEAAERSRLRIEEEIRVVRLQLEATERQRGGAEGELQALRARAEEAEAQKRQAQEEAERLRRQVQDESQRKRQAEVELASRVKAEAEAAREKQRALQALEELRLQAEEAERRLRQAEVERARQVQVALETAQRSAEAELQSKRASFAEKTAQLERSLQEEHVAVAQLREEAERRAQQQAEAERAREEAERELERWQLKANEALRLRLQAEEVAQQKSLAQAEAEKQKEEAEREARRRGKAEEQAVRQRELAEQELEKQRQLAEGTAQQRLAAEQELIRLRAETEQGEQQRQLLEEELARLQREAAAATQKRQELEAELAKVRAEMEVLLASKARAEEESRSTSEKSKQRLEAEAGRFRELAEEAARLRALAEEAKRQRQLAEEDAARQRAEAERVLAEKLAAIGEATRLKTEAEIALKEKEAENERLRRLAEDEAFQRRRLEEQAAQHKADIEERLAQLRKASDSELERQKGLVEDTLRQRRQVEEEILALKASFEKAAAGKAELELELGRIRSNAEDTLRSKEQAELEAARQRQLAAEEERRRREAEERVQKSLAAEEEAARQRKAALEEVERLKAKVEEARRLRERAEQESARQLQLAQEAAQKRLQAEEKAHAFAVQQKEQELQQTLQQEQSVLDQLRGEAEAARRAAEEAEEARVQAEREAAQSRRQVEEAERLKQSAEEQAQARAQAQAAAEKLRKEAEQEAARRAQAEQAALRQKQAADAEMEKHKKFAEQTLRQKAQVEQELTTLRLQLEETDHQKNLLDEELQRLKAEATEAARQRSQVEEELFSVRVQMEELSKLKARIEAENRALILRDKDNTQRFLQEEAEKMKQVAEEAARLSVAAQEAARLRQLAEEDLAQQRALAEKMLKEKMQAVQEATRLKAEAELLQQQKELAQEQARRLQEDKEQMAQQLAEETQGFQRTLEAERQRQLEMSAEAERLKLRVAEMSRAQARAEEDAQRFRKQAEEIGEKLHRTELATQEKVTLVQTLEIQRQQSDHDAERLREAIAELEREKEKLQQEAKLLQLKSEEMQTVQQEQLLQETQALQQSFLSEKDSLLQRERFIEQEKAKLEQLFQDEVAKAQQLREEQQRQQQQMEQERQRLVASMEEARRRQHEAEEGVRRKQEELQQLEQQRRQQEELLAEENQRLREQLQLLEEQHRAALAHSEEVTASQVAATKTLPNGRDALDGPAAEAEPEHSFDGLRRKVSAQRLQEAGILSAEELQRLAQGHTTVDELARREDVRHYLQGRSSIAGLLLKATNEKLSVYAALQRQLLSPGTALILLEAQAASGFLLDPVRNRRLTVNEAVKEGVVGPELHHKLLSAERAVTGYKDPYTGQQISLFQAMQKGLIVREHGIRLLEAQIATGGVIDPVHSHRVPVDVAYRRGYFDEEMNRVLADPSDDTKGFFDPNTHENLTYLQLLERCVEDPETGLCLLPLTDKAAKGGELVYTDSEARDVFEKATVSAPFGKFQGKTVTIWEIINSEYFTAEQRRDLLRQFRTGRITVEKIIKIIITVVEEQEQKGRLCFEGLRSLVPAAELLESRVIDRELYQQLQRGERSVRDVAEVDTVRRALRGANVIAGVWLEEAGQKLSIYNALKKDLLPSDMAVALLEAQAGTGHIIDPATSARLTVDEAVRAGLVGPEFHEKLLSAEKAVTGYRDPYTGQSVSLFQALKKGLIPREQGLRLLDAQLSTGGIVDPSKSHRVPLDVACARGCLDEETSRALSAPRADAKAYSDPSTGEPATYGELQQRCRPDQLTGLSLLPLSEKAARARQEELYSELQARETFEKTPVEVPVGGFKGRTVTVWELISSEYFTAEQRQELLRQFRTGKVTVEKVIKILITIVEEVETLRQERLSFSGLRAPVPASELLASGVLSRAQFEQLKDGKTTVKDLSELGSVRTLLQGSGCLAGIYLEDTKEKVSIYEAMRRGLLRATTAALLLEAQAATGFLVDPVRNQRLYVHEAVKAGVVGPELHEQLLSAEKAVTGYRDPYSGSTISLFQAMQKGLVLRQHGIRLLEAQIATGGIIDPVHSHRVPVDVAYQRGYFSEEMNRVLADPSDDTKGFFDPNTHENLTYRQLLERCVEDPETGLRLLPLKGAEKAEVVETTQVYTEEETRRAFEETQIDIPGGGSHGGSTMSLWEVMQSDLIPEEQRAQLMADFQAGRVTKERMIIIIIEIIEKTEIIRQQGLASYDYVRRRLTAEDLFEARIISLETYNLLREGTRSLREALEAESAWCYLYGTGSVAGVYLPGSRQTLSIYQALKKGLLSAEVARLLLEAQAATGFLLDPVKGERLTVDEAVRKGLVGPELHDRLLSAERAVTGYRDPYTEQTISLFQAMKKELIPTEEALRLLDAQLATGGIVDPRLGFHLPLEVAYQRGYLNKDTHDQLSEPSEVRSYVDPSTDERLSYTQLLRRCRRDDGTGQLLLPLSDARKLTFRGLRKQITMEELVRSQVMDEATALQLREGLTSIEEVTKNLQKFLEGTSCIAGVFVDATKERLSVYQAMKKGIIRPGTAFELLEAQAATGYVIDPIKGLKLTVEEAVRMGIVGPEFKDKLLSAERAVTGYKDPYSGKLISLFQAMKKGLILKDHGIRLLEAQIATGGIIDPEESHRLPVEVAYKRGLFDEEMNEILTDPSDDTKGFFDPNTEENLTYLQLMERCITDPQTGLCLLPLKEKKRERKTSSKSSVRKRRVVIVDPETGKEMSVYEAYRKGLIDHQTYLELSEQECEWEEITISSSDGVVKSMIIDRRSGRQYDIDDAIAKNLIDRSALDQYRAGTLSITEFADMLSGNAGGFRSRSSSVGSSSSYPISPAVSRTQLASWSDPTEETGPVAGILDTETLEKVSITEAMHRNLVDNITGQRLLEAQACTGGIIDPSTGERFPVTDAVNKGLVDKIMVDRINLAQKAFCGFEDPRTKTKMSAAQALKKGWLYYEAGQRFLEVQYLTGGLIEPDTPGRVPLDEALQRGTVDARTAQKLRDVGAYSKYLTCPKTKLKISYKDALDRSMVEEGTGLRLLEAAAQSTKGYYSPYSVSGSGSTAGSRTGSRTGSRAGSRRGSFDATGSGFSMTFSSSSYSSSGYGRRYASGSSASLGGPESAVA
UniProt P37837, sequence (P37837 whole entry): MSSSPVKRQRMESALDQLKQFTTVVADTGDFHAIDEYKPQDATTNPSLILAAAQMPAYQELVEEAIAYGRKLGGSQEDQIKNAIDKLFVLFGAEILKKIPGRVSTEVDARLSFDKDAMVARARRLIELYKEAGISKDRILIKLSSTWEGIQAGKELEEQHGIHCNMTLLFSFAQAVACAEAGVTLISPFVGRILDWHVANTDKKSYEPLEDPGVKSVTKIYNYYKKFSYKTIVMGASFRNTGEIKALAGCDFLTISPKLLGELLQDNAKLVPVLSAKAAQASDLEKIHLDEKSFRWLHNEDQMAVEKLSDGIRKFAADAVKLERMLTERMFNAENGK
UniProt P60903, sequence (P60903 whole entry): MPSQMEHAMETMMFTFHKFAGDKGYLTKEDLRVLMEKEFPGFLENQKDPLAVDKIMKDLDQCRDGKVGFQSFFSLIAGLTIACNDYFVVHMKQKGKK

Lysine labeling ratio R10:1, inactive:
PGK1 (lysine site: K361) (UniProt P00558) 3.45
LAMB1 (lysine site: K1757) (UniProt P07942) 5.94
SLC7A11 (lysine site: K222) (UniProt Q9UPY5) 2.71
HSPA9 (lysine site: K206) (UniProt P38646) 2.48
UniProt P62249 (lysine site: K131) 2.97
CD47 (lysine site: K130) (UniProt Q08722) 3.14
UniProt Q32P28 (lysine site: K363) 4.24
UniProt Q15149 (lysine site: K923) 9.2
PGAM1 (lysine site: K39) (UniProt P18669) 3.67
UniProt P21589 (lysine site: K433) 3.8
CD70 (lysine site: K93) (UniProt P32970) 3.66
MSN (lysine site: K538) (UniProt P26038) 4.98
CTTN (lysine site: K87) (UniProt Q14247) 2.06
S100A10 (lysine site: K28) (UniProt P60903) 5.79
UniProt P62888 (lysine site: K44) 2.17
XRCC5 (lysine site: K265) (UniProt P13010) 3.42
ITGAV (lysine site: K134) (UniProt P06756) 2.96
PDIA3 (lysine site: K433) (UniProt P30101) 2.21
PEBP1 (lysine site: K187) (UniProt P30086) 2.64
LGALS1 (lysine site: K64) (UniProt P09382) 3.47
IGF2R (lysine site: K1776) (UniProt P11717) 2.48
GPC1 (lysine site: K363) (UniProt P35052) 7.78
UniProt P61978 (lysine site: K422) 4.02
UniProt Q9UHN6 (lysine site: K1182) 6.32
AGRN (lysine site: K383) (UniProt O00468) 12.9
UniProt P63000 (lysine site: K153) 2.29
RPL22 (lysine site: K107) (UniProt P35268) 2.29
UniProt Q15149 (lysine site: K2846) 3.06
FLNB (lysine site: K697) (UniProt O75369) 2.95

Lysine labeling ratio R10:1, active:
TALDO1 (lysine site: K321) (UniProt P37837) 0.79
UniProt Q99500 (lysine site: K27) 1.9
UniProt Q15303 (lysine site: K109) 1.9
AHNAK (lysine site: K128) (UniProt Q09666) 1.37
DYNC1H1 (lysine site: K371) (UniProt Q14204) 1.14
M6PR (lysine site: K99) (UniProt P20645) 1.86
CLU (lysine site: K322) (UniProt P10909) 1.38
SPTAN1 (lysine site: K1784) (UniProt Q13813) 1.22
CD109 (lysine site: K86) (UniProt Q6YHK3) 1.68
UniProt O43865 (lysine site: K302) 1.25
SMOC1 (lysine site: K381) (UniProt Q9H4F8) 1.04
